# ± gives the standard deviation.
# B1: H2B 17-29 A V T K A Q K Kac D G K Kac R (peptide)
# chain: AVTKAQKKDGKKR
# B2: H2B 17-29 A V T K A Q K K D G Kac Kac R (peptide)
# chain: AVTKAQKKDGKKR
# B3: H2B 17-29 A V T K A Q K K D G Kac K R (peptide)
# chain: AVTKAQKKDGKKR
# B4: H2B 17-29 A V T K A Q K Kac D G Kac Kac R (peptide)
# chain: AVTKAQKKDGKKR
# B5: H2B 17-29 A V T K A Q Kac K D G Kac K R (peptide)
# chain: AVTKAQKKDGKKR
# B6: H2B 17-29 A V T K A Q K Kac D G K K R (peptide)
# chain: AVTKAQKKDGKKR
# B7: H2B 17-29 A V T K A Q K K D G K Kac R (peptide)
# chain: AVTKAQKKDGKKR
# B8: H2B 17-29 A V T K A Q Kac K D G K K R (peptide)
# chain: AVTKAQKKDGKKR
# B9: H2B 17-29 A V T K A Q Kac K D G K Kac R (peptide)
# chain: AVTKAQKKDGKKR
# B10: H2B 17-29 A V T K A Q K Kac D G Kac K R (peptide)
# chain: AVTKAQKKDGKKR
# Key:
# Test in all cases: peptide microarray binding signal (635 nm), min-max normalized on array (fraction of array maximum); higher = stronger binding
# Conditions in all cases: peptide region: H2B 17-29
# [1] = molecular target: T1, HaloTag-ATRX ADD domain (163-292)
# T1 chain: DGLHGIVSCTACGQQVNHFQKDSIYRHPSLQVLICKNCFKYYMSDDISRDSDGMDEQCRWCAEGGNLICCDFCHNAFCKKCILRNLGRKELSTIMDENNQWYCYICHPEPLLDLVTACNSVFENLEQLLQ
# Procedure: (§1)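 Histone 13-mer peptides were synthesized as cellulose conjugates with a C-terminal 20-atom PEG linker and printed in triplicate on nitrocellulose. The sequence given is the unmodified backbone; PTMs (Kme1/2/3, Kac, Sph/Tph, Rme/Rme2a/Rme2s, Rcit) are listed in the label and the 'peptide modifications' condition. Slides were probed at 4 °C for 1 h with biotin-labelled (HQ)5-HaloTag reader fusions (ATRX-ADD, ING2-PHD) then streptavidin-Alexa647, or with rabbit histone antibodies then anti-rabbit Alexa647. The mean 635 nm signal of the triplicate spots was scaled 0-1 between the lowest and highest values on each array.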
# [2] = molecular target: HaloTag-ING2 PHD (mouse Ing2 200-280)
# Procedure: as §1
# [3] = molecular target: anti-H3K4me3 antibody ab8580
# Procedure: as §1
# [4] = molecular target: anti-H3K9me3 antibody ab8898
# Procedure: as §1
# [5] = peptide modifications: H2BK24ac H2BK28ac, binder concentration: 1:2,000 dilution
# [6] = peptide modifications: H2BK24ac H2BK28ac, binder concentration: 1:10,000 dilution
# [7] = peptide modifications: H2BK27ac H2BK28ac, binder concentration: 1:2,000 dilution
# [8] = peptide modifications: H2BK27ac H2BK28ac, binder concentration: 1:10,000 dilution
# [9] = peptide modifications: H2BK27ac, binder concentration: 1:2,000 dilution
# [10] = peptide modifications: H2BK27ac, binder concentration: 1:10,000 dilution
# [11] = peptide modifications: H2BK24ac H2BK27ac H2BK28ac, binder concentration: 1:2,000 dilution
# [12] = peptide modifications: H2BK24ac H2BK27ac H2BK28ac, binder concentration: 1:10,000 dilution
# [13] = peptide modifications: H2BK23ac H2BK27ac, binder concentration: 1:2,000 dilution
# [14] = peptide modifications: H2BK23ac H2BK27ac, binder concentration: 1:10,000 dilution
# [15] = peptide modifications: H2BK24ac, binder concentration: 1:2,000 dilution
# [16] = peptide modifications: H2BK24ac, binder concentration: 1:10,000 dilution
# [17] = peptide modifications: H2BK28ac, binder concentration: 1:2,000 dilution
# [18] = peptide modifications: H2BK28ac, binder concentration: 1:10,000 dilution
# [19] = peptide modifications: H2BK23ac, binder concentration: 1:2,000 dilution
# [20] = peptide modifications: H2BK23ac, binder concentration: 1:10,000 dilution
# [21] = peptide modifications: H2BK23ac H2BK28ac, binder concentration: 1:2,000 dilution
# [22] = peptide modifications: H2BK23ac H2BK28ac, binder concentration: 1:10,000 dilution
# [23] = peptide modifications: H2BK24ac H2BK27ac, binder concentration: 1:2,000 dilution
# [24] = peptide modifications: H2BK24ac H2BK27ac, binder concentration: 1:10,000 dilution
binder,measurement,setting,value
B1,peptide microarray binding signal,"[1]; peptide modifications: H2BK24ac H2BK28ac, binder concentration: 50 nM",0.00524 ± 0.00097
same,peptide microarray binding signal,"[1]; peptide modifications: H2BK24ac H2BK28ac, binder concentration: 500 nM",0.00786 ± 0.0018
same,peptide microarray binding signal,"[2]; peptide modifications: H2BK24ac H2BK28ac, binder concentration: 10 nM",0.00412 ± 0.00017
same,peptide microarray binding signal,"[2]; peptide modifications: H2BK24ac H2BK28ac, binder concentration: 100 nM",0.00432 ± 0.00035
same,peptide microarray binding signal,[3]; [5],0.00034 ± 3.1e-05
same,peptide microarray binding signal,[3]; [6],0.00131 ± 5.7e-05
same,peptide microarray binding signal,[4]; [5],0.000695 ± 4.4e-05
same,peptide microarray binding signal,[4]; [6],0.000519 ± 5.6e-06
B2,peptide microarray binding signal,"[1]; peptide modifications: H2BK27ac H2BK28ac, binder concentration: 50 nM",0.0047 ± 0.00043
same,peptide microarray binding signal,"[1]; peptide modifications: H2BK27ac H2BK28ac, binder concentration: 500 nM",0.00386 ± 0.00024
same,peptide microarray binding signal,"[2]; peptide modifications: H2BK27ac H2BK28ac, binder concentration: 10 nM",0.00418 ± 6.5e-05
same,peptide microarray binding signal,"[2]; peptide modifications: H2BK27ac H2BK28ac, binder concentration: 100 nM",0.00276 ± 0.00023
same,peptide microarray binding signal,[3]; [7],0.00017 ± 5.6e-06
same,peptide microarray binding signal,[3]; [8],0.00114 ± 1.2e-05
same,peptide microarray binding signal,[4]; [7],0.000544 ± 3e-05
same,peptide microarray binding signal,[4]; [8],0.0011 ± 4e-05
B3,peptide microarray binding signal,"[1]; peptide modifications: H2BK27ac, binder concentration: 50 nM",0.00248 ± 9e-05
same,peptide microarray binding signal,"[1]; peptide modifications: H2BK27ac, binder concentration: 500 nM",0.00624 ± 0.00045
same,peptide microarray binding signal,"[2]; peptide modifications: H2BK27ac, binder concentration: 10 nM",0.00185 ± 3.3e-05
same,peptide microarray binding signal,"[2]; peptide modifications: H2BK27ac, binder concentration: 100 nM",0.00149 ± 4.1e-05
same,peptide microarray binding signal,[3]; [9],0.00126 ± 4.4e-05
same,peptide microarray binding signal,[3]; [10],0.000913 ± 1.6e-05
same,peptide microarray binding signal,[4]; [9],0.000302 ± 3.1e-06
same,peptide microarray binding signal,[4]; [10],0.000404 ± 4.4e-06
B4,peptide microarray binding signal,"[1]; peptide modifications: H2BK24ac H2BK27ac H2BK28ac, binder concentration: 50 nM",0.00295 ± 3.3e-05
same,peptide microarray binding signal,"[1]; peptide modifications: H2BK24ac H2BK27ac H2BK28ac, binder concentration: 500 nM",0.00638 ± 0.0005
same,peptide microarray binding signal,"[2]; peptide modifications: H2BK24ac H2BK27ac H2BK28ac, binder concentration: 10 nM",0.0037 ± 7.9e-05
same,peptide microarray binding signal,"[2]; peptide modifications: H2BK24ac H2BK27ac H2BK28ac, binder concentration: 100 nM",0.00716 ± 0.00073
same,peptide microarray binding signal,[3]; [11],0.000944 ± 5.4e-05
same,peptide microarray binding signal,[3]; [12],0.00108
same,peptide microarray binding signal,[4]; [11],0.000634 ± 9.9e-06
same,peptide microarray binding signal,[4]; [12],0.00098 ± 3e-05
B5,peptide microarray binding signal,"[1]; peptide modifications: H2BK23ac H2BK27ac, binder concentration: 50 nM",0.0053 ± 0.00061
same,peptide microarray binding signal,"[1]; peptide modifications: H2BK23ac H2BK27ac, binder concentration: 500 nM",0.00781 ± 0.00049
same,peptide microarray binding signal,"[2]; peptide modifications: H2BK23ac H2BK27ac, binder concentration: 10 nM",0.00722 ± 0.00015
same,peptide microarray binding signal,"[2]; peptide modifications: H2BK23ac H2BK27ac, binder concentration: 100 nM",0.00751 ± 0.001
same,peptide microarray binding signal,[3]; [13],0.0021 ± 0.00039
same,peptide microarray binding signal,[3]; [14],0.000856 ± 8.9e-06
same,peptide microarray binding signal,[4]; [13],0.000604 ± 2e-05
same,peptide microarray binding signal,[4]; [14],0.000923 ± 9.6e-06
B6,peptide microarray binding signal,"[1]; peptide modifications: H2BK24ac, binder concentration: 50 nM",0.00295 ± 0.00019
same,peptide microarray binding signal,"[1]; peptide modifications: H2BK24ac, binder concentration: 500 nM",0.00762 ± 0.00062
same,peptide microarray binding signal,"[2]; peptide modifications: H2BK24ac, binder concentration: 10 nM",0.00609 ± 0.00052
same,peptide microarray binding signal,"[2]; peptide modifications: H2BK24ac, binder concentration: 100 nM",0.0283 ± 0.032
same,peptide microarray binding signal,[3]; [15],0.0013 ± 8.9e-05
same,peptide microarray binding signal,[3]; [16],0.000742
same,peptide microarray binding signal,[4]; [15],0.000347 ± 3.5e-06
same,peptide microarray binding signal,[4]; [16],0.000577 ± 6.2e-06
B7,peptide microarray binding signal,"[1]; peptide modifications: H2BK28ac, binder concentration: 50 nM",0.00194 ± 4.1e-05
same,peptide microarray binding signal,"[1]; peptide modifications: H2BK28ac, binder concentration: 500 nM",0.00486 ± 0.00024
same,peptide microarray binding signal,"[2]; peptide modifications: H2BK28ac, binder concentration: 10 nM",0.00209 ± 2.4e-05
same,peptide microarray binding signal,"[2]; peptide modifications: H2BK28ac, binder concentration: 100 nM",0.00142 ± 1.5e-05
same,peptide microarray binding signal,[3]; [17],0.000396 ± 7e-06
same,peptide microarray binding signal,[3]; [18],0.000628 ± 6.7e-06
same,peptide microarray binding signal,[4]; [17],0.000166 ± 3.6e-06
same,peptide microarray binding signal,[4]; [18],0.000346 ± 3.8e-06
B8,peptide microarray binding signal,"[1]; peptide modifications: H2BK23ac, binder concentration: 50 nM",0.00376 ± 0.00013
same,peptide microarray binding signal,"[1]; peptide modifications: H2BK23ac, binder concentration: 500 nM",0.00514 ± 0.0009
same,peptide microarray binding signal,"[2]; peptide modifications: H2BK23ac, binder concentration: 10 nM",0.00424 ± 9.6e-05
same,peptide microarray binding signal,"[2]; peptide modifications: H2BK23ac, binder concentration: 100 nM",0.00666 ± 0.00022
same,peptide microarray binding signal,[3]; [19],0.00051 ± 9.7e-05
same,peptide microarray binding signal,[3]; [20],0.000742
same,peptide microarray binding signal,[4]; [19],0.000498 ± 3.6e-05
same,peptide microarray binding signal,[4]; [20],0.00104 ± 1.1e-05
B9,peptide microarray binding signal,"[1]; peptide modifications: H2BK23ac H2BK28ac, binder concentration: 50 nM",0.00348 ± 0.00011
same,peptide microarray binding signal,"[1]; peptide modifications: H2BK23ac H2BK28ac, binder concentration: 500 nM",0.00929 ± 0.00055
same,peptide microarray binding signal,"[2]; peptide modifications: H2BK23ac H2BK28ac, binder concentration: 10 nM",0.00442 ± 0.00046
same,peptide microarray binding signal,"[2]; peptide modifications: H2BK23ac H2BK28ac, binder concentration: 100 nM",0.00312 ± 0.00011
same,peptide microarray binding signal,[3]; [21],0.002 ± 0.00012
same,peptide microarray binding signal,[3]; [22],0.000799 ± 8.3e-06
same,peptide microarray binding signal,[4]; [21],0.000529 ± 1.3e-05
same,peptide microarray binding signal,[4]; [22],0.000634
B10,peptide microarray binding signal,"[1]; peptide modifications: H2BK24ac H2BK27ac, binder concentration: 50 nM",0.00238 ± 4.6e-05
same,peptide microarray binding signal,"[1]; peptide modifications: H2BK24ac H2BK27ac, binder concentration: 500 nM",0.0059 ± 0.00037
same,peptide microarray binding signal,"[2]; peptide modifications: H2BK24ac H2BK27ac, binder concentration: 10 nM",0.00197 ± 4.6e-05
same,peptide microarray binding signal,"[2]; peptide modifications: H2BK24ac H2BK27ac, binder concentration: 100 nM",0.00177 ± 6.2e-05
same,peptide microarray binding signal,[3]; [23],0.00138 ± 0.0002
same,peptide microarray binding signal,[3]; [24],0.000685 ± 7.2e-06
same,peptide microarray binding signal,[4]; [23],0.000227 ± 4.1e-06
same,peptide microarray binding signal,[4]; [24],0.000346 ± 3.8e-06
